# D1 potentiator: Potentiators of Human D1 Dopamine Receptor: qHTS; D(1A) dopamine receptor (Homo sapiens), P21728; potentiation, % at 10 µM; HEK293 TREx D1 cells, calcium flux, dopamine EC20 potentiation; 360,000 compounds, 0.036% hits; in the data active = potentiation above about 30%; note: 0% is about no effect
# DRD3 antagonist: qHTS of D3 Dopamine Receptor Antagonist: qHTS | D3R cells, DiscoveRx beta-arrestin luminescence, antagonist mode; active compounds read low | AID 652054, 2013 | max response, negative = inhibition, % | 360,000 compounds, 2.5% hits; in the data active = max response below about -50%; inconclusive = no clear call, values can overlap the other calls; note: % is set by controls: 0 for no effect and ±100 for the full control effect
# Target sequence (P35462 whole entry, looked up): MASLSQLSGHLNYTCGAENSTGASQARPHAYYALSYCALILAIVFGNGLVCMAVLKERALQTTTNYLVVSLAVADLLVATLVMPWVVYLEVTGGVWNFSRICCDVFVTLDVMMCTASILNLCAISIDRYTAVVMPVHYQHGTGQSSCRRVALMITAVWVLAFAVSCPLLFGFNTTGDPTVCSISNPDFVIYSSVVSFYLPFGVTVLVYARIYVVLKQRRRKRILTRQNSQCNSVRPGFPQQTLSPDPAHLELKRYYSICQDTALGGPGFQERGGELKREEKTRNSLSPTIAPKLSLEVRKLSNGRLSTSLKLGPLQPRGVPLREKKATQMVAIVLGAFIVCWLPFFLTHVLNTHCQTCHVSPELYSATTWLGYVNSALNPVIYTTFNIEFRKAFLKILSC
#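 Cells plated overnight at 1500 cells/well, then exposed to library compounds with dopamine controls for 90 minutes at 37 degrees C. DiscoveRx reagent added for 30–60 minutes at room temperature; luminescence read, quantitative HTS format.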
# D1 antag: Antagonist of Human D 1 Dopamine Receptor: qHTS. D(1A) dopamine receptor (Homo sapiens), P21728. HEK293 TREx D1 cells, calcium flux, dopamine EC80; active compounds read low. activity change, negative = inhibition, % at 10 µM. 360,000 compounds, 3.2% hits; in the data active = activity change below about -30%; note: % is set by controls: 0 for no effect and ±100 for the full control effect
#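 Inducible Hek293 Trex D1 cells (tetracycline, overnight, 30 C). Calcium dye 30–90 min RT. Antagonist mode: EC80 dopamine added after 180 s compound read.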
# ERG Ets-DNA blk: qHTS for Small Molecule Inhibitors of the ERG Ets/DNA interaction. Transcriptional regulator ERG (Homo sapiens), P11308. fluorescence polarization, His-ERG Ets domain / labelled DNA. Potency, µM (doses to about 76.9 µM), without a hit: at the top dose FP activity, negative = inhibition, usual class: inhibitors. 370,000 compounds, 0.028% hits; active = well fitted inhibition curve with a large enough effect in the polarisation, with a control signal flat; inconclusive = small, poorly fitted or top-dose-only effect, or effect the other way, or a change in a side signal; inactive = no such curve, though single readings can be large or run the other way; the % refers to the polarisation;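 note: polarization taken with two DNA probes labelled with fluorescein and Texas red; potency is the fitted concentration of half-maximal effect; % of control where 0% means no effect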
#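 His-tagged ERG Ets domain (1 uM in the protein solution; 300mM KCl, 50mM Tris-HCl, 1mM EDTA, 1mM DTT, pH 7.5) received compound, then a probe mix of 5 nM fluorescein-DNA and 100nM Texas-615-DNA. Fluorescence polarization was read for both dyes.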
# D1 ag: Allosteric Agonists of the Human D1 Dopamine Receptor: qHTS | D(1A) dopamine receptor (Homo sapiens), P21728 | HEK293 T-REx D1 cells, calcium flux, agonist mode | activation, % at 2 µM | 360,000 compounds, 1% hits | AID 504660, 2011; in the data active = activation above about 30%; note: 0% is about no effect
#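 Agonism was scored from calcium flux recorded over 180 s (1 read/s) after pintool compound addition, following a 10-cycle baseline. Cells were inducible force-coupled HEK293 TREx D1, plated overnight at 30 C and loaded with no-wash calcium dye.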
# DRD3 agonist: qHTS of D3 Dopamine Receptor Agonist: qHTS; max activation, %; D3R DiscoveRx beta-arrestin cells, luminescence, 90 min; 410,000 compounds, 0.58% hits; in the data active = max activation above about 30%; note: 0% is about no effect
#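 Agonist mode: compounds and dopamine controls were applied to plated cells for 90 min at 37 degrees C after an overnight attachment at 1500 cells/well. Luminescent read-out followed 30 - 60 minutes at room temperature with DiscoveRx detection reagent.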
# An asterisk follows results filed as active; ? = inconclusive; . = no result given; ! = not active in a repeat. Only some compounds are listed: those with a hit (about 6.1% of all), similar ones and a draw of the others.
SMILES,D1 potentiator,DRD3 antagonist,D1 antag,ERG Ets-DNA blk,D1 ag,DRD3 agonist
CCOc1ccccc1N1CCN(Cc2cnc(-c3ccccc3)[nH]2)CC1,-11,-94*,-3,2%,9,-16
CCOc1ccc2c(c1)c(=O)c(C(=O)c1ccccc1)cn2Cc1ccccc1,-1,.,-3,-2%,2,-18
CN(C)Cc1csc(NC(=O)Nc2cccc(C(F)(F)F)c2)n1,.,-10,.,.,.,-2
COc1ccc(CCN(C)CCCC(C#N)(c2ccc(OC)c(OC)c2)C(C)C)cc1OC (stereo unspecified),.,-88*,.,.,.,.
Cc1cc(C)c2c(c1)/C(=N\N=c1\sc3ccccc3n1C)C(=O)N2,-4,-5,9,4%,2,-7
Cc1ccc(C(=O)c2coc3ccc(O)c(Cl)c23)cc1,0,5,-1,8%,2,-6
NNc1nc(N)c2c(n1)-c1ccccc1CC21CCCC1,0,-52*,2,12%,1,-22
CCn1c(SCc2ccc(C(=O)O)cc2)nnc1-c1ccc(Cl)cc1,-4,-13,11,10%,0,-4
Cc1ccccc1C1CC(=O)Nc2ccc3ccccc3c21 (stereo unspecified),2,.,3,-1%,1,0
CC(C)(C)C(=O)NNC(=O)C1CC1(c1ccccc1)c1ccccc1 (stereo unspecified),-2,19,-2,-2%,1,45*
COc1ccc(OC)c(CCNC(=O)C2CCN(c3nnc(-n4cccc4)s3)CC2)c1,1,-15,9,-10%,0,2
COc1ccc(S(=O)(=O)N2CCN(CC(=O)Nc3ccc(F)c(F)c3)CC2)cc1,-8,16,-33*,-9%,8,5
O=C(C1CCCO1)N1CCN(C(=S)Nc2ccc(F)c(Cl)c2)CC1 (stereo unspecified),-3,-18,6,7%,8,1
COCCNc1nc2c(c(=O)n(C)c(=O)n2C)n1Cc1c(F)cccc1Cl,0,.,6,5%,4,15
CSc1ccc(OC2(C)CCN(Cc3ccccc3)C2)cc1 (stereo unspecified),.,-73*,.,.,.,-10
O=C(COc1ccccc1)Nc1ccc2nc(SCCOc3ccccc3)sc2c1,3,.,-31*,7%,7,-7
COc1ccccc1NC(=O)c1cc(S(=O)(=O)NCc2ccccc2)ccc1F,-5,9,-1,0%,3,-2
CN1CCCN(C(=O)c2ccc(Cl)cc2)CC1,-2,?,-1,-2%,2,-8
COc1ccc(C[C@@H]2CN3C(=NC[C@@H]3C)N2CCNC(=O)c2ccc(C)c(Br)c2)cc1,4,-52*,3,0%,-2,-58
NS(=O)(=O)c1ccc(N2CCN(CCOc3ccc(Cl)cc3)CC2)nc1,-10,-12,-26,2%,10,36*
O=C(NCC1OCCc2ccccc21)c1ccc(NC(=O)c2ccc(Cl)cc2Cl)cc1 (stereo unspecified),-14,14,-9,-2%,6,4
Cc1ccc(Cl)cc1N1CCN(C(=O)c2cnn(-c3ccc(Cl)cc3)c2C2CCNCC2)CC1,-2,.,-2,-1%,38*,-22
COc1ccccc1N1CCN(Cc2cc3c(cc2Br)OCCO3)CC1,-7,-76*,-12,-7%,2,-20
Cn1c(=O)oc2cc(S(=O)(=O)NCc3ccc(Cl)cc3)ccc21,-5,-10,-37*,1%,4,1
CCCCCCCCCn1c2c(c(=N)c3c1CCC3)CCCC2,2,-24,8,-21%,85*,-3
SMILES,D1 potentiator,DRD3 antagonist,D1 antag,ERG Ets-DNA blk,D1 ag,DRD3 agonist
Cc1cc2cc(CCNC(=O)C(=O)c3c[nH]c4ccccc34)c(=O)[nH]c2cc1C,5,54,-28,2%,4,4
O=C(Nc1ccc(F)cc1)Nc1cc(OCC(F)(F)F)cc(OCC(F)(F)F)c1,-14,10,4,-7%,10,6
CCOC(=O)c1cc(-c2ccccc2)nc2ccc(C)cc12,-3,17,39,1%,16,-5
Cc1ccc2c(c1)NC(=O)C(CC(=O)Nc1ccc(CN3CCC(C)CC3)cc1)O2 (stereo unspecified),.,-61*,24,14%,6,-9
Cc1nn(C)c(C(=O)NNC(=O)Nc2cccc(C(F)(F)F)c2)c1Cl,-6,0,-30*,10%,10,3
CCOc1ccc(S(=O)(=O)N2CCC(C(=O)OCc3cccc(OC)c3OC)CC2)cc1,-4,4,0,-1%,22,-1
NS(=O)(=O)c1ccc(Nc2nc(-c3cccc([N+](=O)[O-])c3)cs2)cc1,-11,-7,-31*,1%,2,-16
CC(C)NS(=O)(=O)c1ccc(N2C(=O)c3ccccc3C2=O)cc1,-1,13,-33*,9%,12,-28
COc1ccc(-c2c(C(=O)c3ccccc3)[nH]c(N)c2C(=O)c2ccccc2)cc1OC,.,-67*,.,.,.,-10
CCCN(c1ccc(C(=O)OC)cc1)S(=O)(=O)c1ccccc1,3,5,10,-2%,1,6
O=C(NC(=O)N1CCCc2ccccc21)c1ccccc1,2,3,-2,-13%,0,5
CC(=O)c1ccc(N2CCN(C(=O)Nc3ccc(C)cc3)CC2)cc1,-2,5,-40*!,-10%,7,2
CC(/C=N/NC(=O)c1ccncc1)=C\c1ccccc1,-2,-9,-10,.,3,-1
CCCCNC(=O)c1ccc2c(SCC(=O)O)c3c(nc2c1)CCCC3,-7,-1,-24,-2%,6,0
CCOc1ccc(-n2ccnc2SCC(=O)N2CCCc3ccccc32)cc1,-5,3,-6,-11%,1,-8
COc1ccc2[nH]cc(C(=O)CN3CCN(C/C=C/c4ccccc4)CC3)c2c1,-2,.,-3,.,86*,.
CCOC(=O)c1ccc(N2CCCCC2)c(NS(=O)(=O)c2cccc(C(F)(F)F)c2)c1,-3,22,-48*,40%,5,-4
